The full data set covers some 7,900 targets. This sample favours those with a hit. About 0.6% of all pairs of compound and target were hits. Unmarked numbers belong to inactive results.

UniProt Q7LBC6, sequence (Q7LBC6 whole entry, looked up): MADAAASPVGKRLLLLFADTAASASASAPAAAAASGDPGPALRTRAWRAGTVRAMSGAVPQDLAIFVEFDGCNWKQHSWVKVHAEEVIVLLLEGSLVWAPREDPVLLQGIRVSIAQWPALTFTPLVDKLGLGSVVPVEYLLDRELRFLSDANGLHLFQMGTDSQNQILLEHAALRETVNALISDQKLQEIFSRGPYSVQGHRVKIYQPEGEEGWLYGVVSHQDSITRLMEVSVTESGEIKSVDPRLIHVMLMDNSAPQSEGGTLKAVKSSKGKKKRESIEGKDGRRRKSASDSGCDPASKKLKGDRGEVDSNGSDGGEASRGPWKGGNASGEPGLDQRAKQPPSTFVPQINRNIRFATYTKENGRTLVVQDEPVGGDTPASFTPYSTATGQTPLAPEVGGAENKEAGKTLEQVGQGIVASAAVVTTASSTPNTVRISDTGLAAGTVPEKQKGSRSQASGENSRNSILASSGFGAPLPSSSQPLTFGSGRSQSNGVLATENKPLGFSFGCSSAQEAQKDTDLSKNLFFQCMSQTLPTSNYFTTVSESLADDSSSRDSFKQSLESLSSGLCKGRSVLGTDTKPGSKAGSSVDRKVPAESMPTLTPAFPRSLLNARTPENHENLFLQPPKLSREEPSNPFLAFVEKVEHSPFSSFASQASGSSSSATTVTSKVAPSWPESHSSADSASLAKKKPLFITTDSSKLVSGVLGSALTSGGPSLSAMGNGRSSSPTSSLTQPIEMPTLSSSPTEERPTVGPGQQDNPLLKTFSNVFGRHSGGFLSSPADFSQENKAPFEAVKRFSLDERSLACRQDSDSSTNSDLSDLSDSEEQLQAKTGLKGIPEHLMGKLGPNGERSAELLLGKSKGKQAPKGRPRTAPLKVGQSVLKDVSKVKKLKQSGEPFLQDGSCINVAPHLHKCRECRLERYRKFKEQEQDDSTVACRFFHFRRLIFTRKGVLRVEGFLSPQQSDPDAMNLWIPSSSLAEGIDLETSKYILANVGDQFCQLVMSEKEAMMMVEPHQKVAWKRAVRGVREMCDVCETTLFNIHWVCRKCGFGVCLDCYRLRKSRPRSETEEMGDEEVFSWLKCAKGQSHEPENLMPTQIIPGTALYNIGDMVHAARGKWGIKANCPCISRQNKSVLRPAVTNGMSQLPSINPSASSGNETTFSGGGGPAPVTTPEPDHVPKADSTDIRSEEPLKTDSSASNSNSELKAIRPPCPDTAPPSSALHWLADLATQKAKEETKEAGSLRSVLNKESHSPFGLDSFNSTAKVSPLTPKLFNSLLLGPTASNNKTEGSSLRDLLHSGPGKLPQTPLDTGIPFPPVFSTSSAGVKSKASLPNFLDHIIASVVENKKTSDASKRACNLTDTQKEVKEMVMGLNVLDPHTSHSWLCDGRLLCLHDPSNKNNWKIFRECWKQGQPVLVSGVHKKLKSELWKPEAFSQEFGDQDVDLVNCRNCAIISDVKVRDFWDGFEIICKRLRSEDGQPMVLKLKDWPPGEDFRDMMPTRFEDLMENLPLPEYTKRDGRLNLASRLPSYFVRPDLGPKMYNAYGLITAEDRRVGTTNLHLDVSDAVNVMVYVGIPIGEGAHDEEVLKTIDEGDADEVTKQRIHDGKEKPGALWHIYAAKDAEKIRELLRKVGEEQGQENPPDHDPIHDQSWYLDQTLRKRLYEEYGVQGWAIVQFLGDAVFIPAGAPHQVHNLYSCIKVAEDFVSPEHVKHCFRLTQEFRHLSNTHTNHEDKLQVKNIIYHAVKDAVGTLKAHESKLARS
UniProt Q9Y2E5, sequence (Q9Y2E5 whole entry, looked up): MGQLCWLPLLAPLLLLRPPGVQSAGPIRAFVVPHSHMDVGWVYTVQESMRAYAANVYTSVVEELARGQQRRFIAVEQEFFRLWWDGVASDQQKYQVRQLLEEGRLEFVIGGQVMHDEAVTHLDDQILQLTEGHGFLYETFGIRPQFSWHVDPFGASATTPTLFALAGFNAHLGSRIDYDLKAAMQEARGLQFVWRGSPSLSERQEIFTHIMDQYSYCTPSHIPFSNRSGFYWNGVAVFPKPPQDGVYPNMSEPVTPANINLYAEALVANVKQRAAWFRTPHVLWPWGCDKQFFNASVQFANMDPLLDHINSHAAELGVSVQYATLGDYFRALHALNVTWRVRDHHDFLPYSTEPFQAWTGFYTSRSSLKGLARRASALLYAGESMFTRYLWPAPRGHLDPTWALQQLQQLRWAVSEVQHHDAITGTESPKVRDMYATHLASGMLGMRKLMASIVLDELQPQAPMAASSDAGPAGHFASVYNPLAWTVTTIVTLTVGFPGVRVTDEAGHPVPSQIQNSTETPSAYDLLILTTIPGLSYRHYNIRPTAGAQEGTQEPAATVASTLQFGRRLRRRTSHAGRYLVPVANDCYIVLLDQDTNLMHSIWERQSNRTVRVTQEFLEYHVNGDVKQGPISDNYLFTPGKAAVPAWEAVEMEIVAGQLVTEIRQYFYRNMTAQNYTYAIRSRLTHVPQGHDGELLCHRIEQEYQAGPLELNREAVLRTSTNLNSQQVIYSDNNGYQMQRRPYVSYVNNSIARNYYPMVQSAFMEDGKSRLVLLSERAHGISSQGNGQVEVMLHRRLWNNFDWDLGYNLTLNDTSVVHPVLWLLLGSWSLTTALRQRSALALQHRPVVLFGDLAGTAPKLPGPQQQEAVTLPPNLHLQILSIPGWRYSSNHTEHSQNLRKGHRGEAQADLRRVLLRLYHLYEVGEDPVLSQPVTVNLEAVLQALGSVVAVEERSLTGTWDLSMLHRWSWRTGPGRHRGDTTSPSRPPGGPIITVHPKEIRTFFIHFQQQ
UniProt Q71RC2, sequence (Q71RC2 whole entry, looked up): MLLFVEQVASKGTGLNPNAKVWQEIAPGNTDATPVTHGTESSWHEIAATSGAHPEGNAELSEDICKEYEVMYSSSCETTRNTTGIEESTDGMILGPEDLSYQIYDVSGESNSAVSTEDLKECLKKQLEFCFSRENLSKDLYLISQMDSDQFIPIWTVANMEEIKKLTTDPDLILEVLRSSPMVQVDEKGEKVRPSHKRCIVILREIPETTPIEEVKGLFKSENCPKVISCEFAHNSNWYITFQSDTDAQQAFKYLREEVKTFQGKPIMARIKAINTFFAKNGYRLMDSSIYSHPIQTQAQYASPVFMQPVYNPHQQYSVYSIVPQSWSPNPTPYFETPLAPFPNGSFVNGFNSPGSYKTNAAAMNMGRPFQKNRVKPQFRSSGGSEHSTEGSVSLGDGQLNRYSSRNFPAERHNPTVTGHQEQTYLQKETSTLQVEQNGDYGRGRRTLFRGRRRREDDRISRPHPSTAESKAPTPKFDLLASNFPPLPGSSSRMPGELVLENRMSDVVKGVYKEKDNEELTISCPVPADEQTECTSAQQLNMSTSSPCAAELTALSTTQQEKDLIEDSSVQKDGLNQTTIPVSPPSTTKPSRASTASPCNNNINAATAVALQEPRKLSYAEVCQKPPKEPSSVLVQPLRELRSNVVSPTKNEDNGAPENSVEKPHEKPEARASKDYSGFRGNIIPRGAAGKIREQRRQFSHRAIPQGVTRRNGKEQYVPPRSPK
UniProt Q92615, sequence (Q92615 whole entry, looked up): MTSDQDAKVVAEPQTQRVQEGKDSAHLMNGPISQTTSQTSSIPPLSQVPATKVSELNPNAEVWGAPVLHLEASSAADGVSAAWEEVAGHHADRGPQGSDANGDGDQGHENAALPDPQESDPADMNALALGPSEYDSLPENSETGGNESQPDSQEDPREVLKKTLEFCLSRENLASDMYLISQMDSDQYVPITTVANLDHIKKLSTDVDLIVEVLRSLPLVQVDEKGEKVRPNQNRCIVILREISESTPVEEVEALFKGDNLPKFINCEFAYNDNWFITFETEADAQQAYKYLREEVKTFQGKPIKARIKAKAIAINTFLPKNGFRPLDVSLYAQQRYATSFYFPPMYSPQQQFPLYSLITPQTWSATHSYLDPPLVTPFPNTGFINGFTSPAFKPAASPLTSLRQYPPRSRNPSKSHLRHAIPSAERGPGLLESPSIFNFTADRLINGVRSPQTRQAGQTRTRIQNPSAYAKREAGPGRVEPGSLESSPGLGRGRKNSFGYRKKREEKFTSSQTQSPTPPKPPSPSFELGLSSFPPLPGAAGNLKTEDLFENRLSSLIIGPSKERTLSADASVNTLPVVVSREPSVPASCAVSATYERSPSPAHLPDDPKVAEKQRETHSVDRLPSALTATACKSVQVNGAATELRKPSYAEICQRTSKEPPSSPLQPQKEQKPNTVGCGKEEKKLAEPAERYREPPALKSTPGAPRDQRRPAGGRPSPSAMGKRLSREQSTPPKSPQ
UniProt P01116, sequence (P01116 whole entry, looked up): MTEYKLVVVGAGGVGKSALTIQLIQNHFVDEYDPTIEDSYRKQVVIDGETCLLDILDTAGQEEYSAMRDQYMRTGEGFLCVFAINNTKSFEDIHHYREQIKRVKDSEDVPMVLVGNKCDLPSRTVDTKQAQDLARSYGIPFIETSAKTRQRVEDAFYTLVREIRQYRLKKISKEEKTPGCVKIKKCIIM
UniProt Q8IW41, sequence (Q8IW41 whole entry, looked up): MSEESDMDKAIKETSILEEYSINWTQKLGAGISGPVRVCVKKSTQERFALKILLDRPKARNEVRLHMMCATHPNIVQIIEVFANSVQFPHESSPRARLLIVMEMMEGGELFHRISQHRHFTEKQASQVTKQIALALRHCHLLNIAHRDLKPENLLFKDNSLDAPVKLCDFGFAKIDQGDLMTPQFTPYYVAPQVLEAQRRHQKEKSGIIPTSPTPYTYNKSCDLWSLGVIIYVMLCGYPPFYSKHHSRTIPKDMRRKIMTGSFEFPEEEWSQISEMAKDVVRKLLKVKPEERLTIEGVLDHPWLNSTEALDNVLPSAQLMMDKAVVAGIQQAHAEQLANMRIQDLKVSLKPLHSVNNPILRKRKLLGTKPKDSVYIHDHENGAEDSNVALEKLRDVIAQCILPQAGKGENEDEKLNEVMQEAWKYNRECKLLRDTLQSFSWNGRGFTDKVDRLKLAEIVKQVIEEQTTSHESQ
UniProt Q8WV07, sequence (Q8WV07 whole entry, looked up): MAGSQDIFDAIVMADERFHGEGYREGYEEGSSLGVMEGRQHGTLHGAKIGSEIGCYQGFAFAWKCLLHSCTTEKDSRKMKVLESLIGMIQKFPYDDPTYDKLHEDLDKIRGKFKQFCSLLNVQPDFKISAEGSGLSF

Compound in one assay: C1=CC(=CC=C1C2=NC3=C(N2)C=C(C=C3)C(=O)N)OC4=CC=C(C=C4)Cl
Put plainly: log2 fold change, soluble protein after heating vs DMSO (PISA); higher = thermal stabilisation; K562 cells, 10 uM, 30 min; active = over 0.2 and 3.5 SD of the protein, either way, in both replicates (recomputed). The method in brief:
(§1)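 K562 cells at 2×10^6 cells/mL were treated with 10 μM compound for 30 min. Aliquots were heated for 3 min across 48°C-58°C, pooled, and extracted in PBS with 0.5% NP-40 at 4°C; soluble protein was the supernatant after 21,000xg for 90 min. Soluble protein was quantified by TMTpro 16plex LC-MS/MS with channel sums equalised, and reported as log2 fold change in thermal stability against DMSO controls, with values from duplicates.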
Regarding KPNA6 (UniProt O60684), the log2 fold change is -0.075.

KDM3B (UniProt Q7LBC6): the log2 fold change was -0.019.

Turning to LMBRD2 (UniProt Q68DH5), the log2 fold change was 0.011.

Consider ME2 (UniProt P23368), for which the log2 fold change was -0.078.

On to ILKAP (UniProt Q9H0C8), for which the log2 fold change is -0.02.

Take MFN2 (UniProt O95140): the log2 fold change is -0.001.

With INPP5B (UniProt P32019), the log2 fold change was -0.052.

Consider LARP1 (UniProt Q6PKG0), for which the log2 fold change is 0.085.

As to MIER1 isoform 12 (UniProt Q8N108), the log2 fold change is -0.031.

Turning to L2HGDH (UniProt Q9H9P8), the log2 fold change was 0.043.

Consider KRAS isoform 2 (UniProt P01116), for which the log2 fold change is 0.029.

With LTO1 (UniProt Q8WV07), the log2 fold change was 0.059.

Turning to MFN1 (UniProt Q8IWA4), the log2 fold change is 0.001.

In the case of IKZF1 (UniProt Q13422), the log2 fold change is 0.002.

For the target MAP3K7 (UniProt O43318), the log2 fold change is -0.091.

Consider KIF3A (UniProt Q9Y496), for which the log2 fold change is -0.122.

For the target IMMT isoform 4 (UniProt Q16891), the log2 fold change is -0.006.

Regarding LDLR (UniProt P01130), the log2 fold change was 0.03.

As for LMNA (UniProt P02545), the log2 fold change is -0.106.

As for MAGI1 (UniProt Q96QZ7), the log2 fold change is 0.049.

With MAP3K4 isoform 2 (UniProt Q9Y6R4), the log2 fold change is -0.023.

Turning to IWS1 (UniProt Q96ST2), the log2 fold change was 0.

As for INTS5 (UniProt Q6P9B9), the log2 fold change was -0.086.

As for KLHDC4 (UniProt Q8TBB5), the log2 fold change is -0.013.

In the case of LSS (UniProt P48449), the log2 fold change is 0.051.

On to MAN2B2 (UniProt Q9Y2E5), for which the log2 fold change is -0.003.

For the target KHDC4 (UniProt Q7Z7F0), the log2 fold change was -0.058.

For the target MCCC2 (UniProt Q9HCC0), the log2 fold change was 0.004.

With MAPKAPK5 (UniProt Q8IW41), the log2 fold change was -0.087.

For JMJD6 isoform 3 (UniProt Q6NYC1), the log2 fold change is 0.044.

Consider LARP4B (UniProt Q92615), for which the log2 fold change is 0.017.

Regarding LEO1 (UniProt Q8WVC0), the log2 fold change was -0.079.

Take KDM1A isoform 2 (UniProt O60341): the log2 fold change was -0.028.

Consider MFSD5 isoform 2 (UniProt Q6N075), for which the log2 fold change was 0.115.

In the case of ITIH4 (UniProt Q14624), the log2 fold change is 0.091.

Take LARP4 isoform 4 (UniProt Q71RC2): the log2 fold change is 0.055.

Consider LTV1 (UniProt Q96GA3), for which the log2 fold change was 0.041.

LIAS (UniProt O43766): the log2 fold change is 0.019.

Compound in a further assay: C1=CC2=C(C=CC(=C2)/C=C\3/C(=O)NC(=NCC4=CC=CS4)S3)N=C1
The description is as above. The method in brief: as §1
In the case of KPNA6 (UniProt O60684), the log2 fold change is 0.013.

On to KDM3B (UniProt Q7LBC6), for which the log2 fold change was 0.

With LMBRD2 (UniProt Q68DH5), the log2 fold change was 0.022.

On to ME2 (UniProt P23368), for which the log2 fold change was 0.036.

ILKAP (UniProt Q9H0C8): the log2 fold change was 0.126.

Consider MFN2 (UniProt O95140), for which the log2 fold change was 0.026.

On to INPP5B (UniProt P32019), for which the log2 fold change was 0.055.

LARP1 (UniProt Q6PKG0): the log2 fold change was -0.025.

On to MIER1 isoform 12 (UniProt Q8N108), for which the log2 fold change is 0.024.

Take L2HGDH (UniProt Q9H9P8): the log2 fold change is 0.07.

In the case of KRAS isoform 2 (UniProt P01116), the log2 fold change is 0.005.

Regarding LTO1 (UniProt Q8WV07), the log2 fold change was 0.002.

For the target MFN1 (UniProt Q8IWA4), the log2 fold change was 0.07.

As for IKZF1 (UniProt Q13422), the log2 fold change was -0.015.

On to MAP3K7 (UniProt O43318), for which the log2 fold change is 0.034.

As for KIF3A (UniProt Q9Y496), the log2 fold change is -0.049.

As for IMMT isoform 4 (UniProt Q16891), the log2 fold change was -0.021.

Regarding LDLR (UniProt P01130), the log2 fold change is -0.018.

Regarding LMNA (UniProt P02545), the log2 fold change is -0.031.

With MAGI1 (UniProt Q96QZ7), the log2 fold change is -0.008.

MAP3K4 isoform 2 (UniProt Q9Y6R4): the log2 fold change was 0.039.

IWS1 (UniProt Q96ST2): the log2 fold change is -0.033.

Consider INTS5 (UniProt Q6P9B9), for which the log2 fold change was -0.023.

On to KLHDC4 (UniProt Q8TBB5), for which the log2 fold change was 0.077.

With LSS (UniProt P48449), the log2 fold change is 0.128.

Regarding MAN2B2 (UniProt Q9Y2E5), the log2 fold change is 0.076.

As to KHDC4 (UniProt Q7Z7F0), the log2 fold change was 0.089.

With MCCC2 (UniProt Q9HCC0), the log2 fold change was -0.04.

For the target MAPKAPK5 (UniProt Q8IW41), the log2 fold change was 0.019.

Turning to JMJD6 isoform 3 (UniProt Q6NYC1), the log2 fold change is 0.051.

Turning to LARP4B (UniProt Q92615), the log2 fold change was -0.057.

In the case of LEO1 (UniProt Q8WVC0), the log2 fold change was -0.006.

For KDM1A isoform 2 (UniProt O60341), the log2 fold change was 0.075.

For the target MFSD5 isoform 2 (UniProt Q6N075), the log2 fold change is -0.061.

Take ITIH4 (UniProt Q14624): the log2 fold change is 0.143.

Take LARP4 isoform 4 (UniProt Q71RC2): the log2 fold change is 0.086.

In the case of LTV1 (UniProt Q96GA3), the log2 fold change is -0.037.

As to LIAS (UniProt O43766), the log2 fold change is 0.014.
